GAA850 FXN act: frataxin GAA850 promoter activation; actives 0.56% (n = 360,000); AID 540364; HEK293 lucGAA850 FXN promoter luciferase reporter, 24 h; percent of 10 µM SAHA response; activation, % at 6 µM;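 active = activation above the average of all compounds screened plus 3 SD, cutoff fixed separately per campaign, cut at about 7.5% in these data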;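 also: 0% = DMSO wells and 100% = 10 µM SAHA wells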
MITF act: activators of MITF-driven TRPM1 promoter activity in SK-MEL-5 cells | SK-MEL-5 TRPM1-promoter luciferase, 24 h; % of positive control, neutral wells = 0 | activation, % at 12.5 µM | actives 0.75% (n = 300,000) | AID 588334;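 active = mean activation of at least 80% with every replicate also reaching 80%; inconclusive = mean reaches 80% but some replicate falls short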;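 also: 0% = neutral control wells and 100% = parthenolide positive control wells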
esBAF inh: SWI/SNF esBAF complex inhibition | actives 2% (n = 350,000) | reporter increase, % at 12.5 µM | AID 602393 | mouse ES cells, Bmi1-luciferase knock-in reporter, 24 h; 100% = twice the neutral-well signal; in the data active = activation above about 40%; inconclusive = no clear call, values can overlap the other calls;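 also: 0% = median of the plate's neutral control wells and 100% = double that signal; a rise in the Bmi1 reporter signal indicates esBAF inhibition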
Wnt bcat act: activators of Wnt/beta-catenin signaling | Wnt/beta-catenin reporter cell assay, activator, plate reader | activation, % at 9.35 µM | AID 743398 | actives 1.2% (n = 300,000); in the data active = activation above about 30%, passing the limit was not always enough; inconclusive = no clear call, values can overlap the other calls;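 also: 0% = neutral control wells and 100% = positive control wells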
The depositor's hits bear a star; ? = inconclusive; / = not tested or not shown. This is a sample that favours compounds with a hit; in the whole collection about 2.8% have one here.

SMILES	GAA850 FXN act	MITF act	esBAF inh	Wnt bcat act
C[C@@H]1CCCCO[C@@H](CN(C)C(=O)Nc2ccc(F)cc2)[C@@H](C)CN([C@@H](C)CO)C(=O)c2cc(NC(=O)C3CCCCC3)ccc2O1	/	/	11.7	/
CCCCCC(=O)Nc1nc2ccccc2[nH]1	1.5	/	?	53.4*
COc1cccc(NC(=O)c2ccc3nsnc3c2)c1	1.5	61.8	56.3*	24.2
O=C(NCCCn1ccnc1)c1sc2cc([N+](=O)[O-])ccc2c1Cl	1.9	/	62.5*	5.8
Cc1ccc(NC(=O)CCOc2ccccc2)c(C)c1	2.1	/	2.8	/
COCCNC(=O)[C@H]1[C@H](CO)[C@H]2Cn3c(ccc(-c4ccc(F)cc4)c3=O)[C@@H]1N2C	/	/	-2.7	/
Cc1nc(Nc2nc3ccccc3o2)nc(C)c1C	4.1	4.5	/	-1.7
C[C@H]1CCCCO[C@@H](CN(C)C)[C@@H](C)CN([C@@H](C)CO)C(=O)c2cc(NC(=O)c3ccccc3)ccc2O1	/	/	1.6	/
Cc1c(OCc2ccc([N+](=O)[O-])cc2)ccc2c3c(c(=O)oc12)CCC3	4.6	111.6*	/	-0.6
CCOCC(=O)Nc1cc(C(=O)Nc2ccccc2)ccc1Cl	2.5	27.0	50.7*	11.4
CC(=O)Nc1cc2nn(-c3ccccc3)nc2cc1C	3.9	6.9	8.0	22.3
COCCCNC(=S)NNC(=S)Nc1ccccc1	5.6	/	/	42.5*
C[C@H]1CN([C@@H](C)CO)C(=O)Cc2cc(NS(=O)(=O)c3ccc(F)cc3)ccc2O[C@@H]1CN(C)CC1CCCCC1	/	/	-0.8	/
Cc1nc(C)c(-c2csc(Nc3ccc(Cl)cn3)n2)s1	0.2	/	59.5*	0.4
Cc1ccc(NC(=O)CCc2c(C)nn(-c3ccc(N4CCCCC4)nn3)c2C)cc1	0.8	31.4	37.7	12.8
Cc1csc(-c2coc3cc(O)cc(C)c3c2=O)n1	3.4	9.6	60.2*	22.2
COCC#Cc1cnc2c(c1)C(=O)N([C@H](C)CO)C[C@@H](C)[C@@H](CN(C)C(=O)NC1CCCC1)O2	/	/	-10.6	/
Cc1ccc(N=Nc2c(N)nn(-c3ccccc3)c2N)cc1	0.3	10.2	/	33.0*
CCN(CC)c1ccc(NC(=O)c2cccnc2)cc1	1.2	57.5	31.9	37.1*
Cc1cc(=O)oc2cc(OCc3c(F)cccc3Cl)ccc12	/	/	/	42.1*
O=C(/C=C/c1ccc(OC2CSC2)cc1)c1ccccc1	-0.5	58.0	?	38.5*
COCC(=O)Nc1ccc2c(c1)OC[C@H](C)N(C(=O)c1ccccc1F)C[C@@H](C)[C@H](OC)CN(C)C2=O	/	/	-3.6	/
C#CCn1cnc2c(cnn2-c2ccc(C)c(C)c2)c1=O	2.7	66.0	65.6*	/
O=c1[nH][nH]c(=O)c2c(NS(=O)(=O)c3ccccc3)cccc12	1.5	32.8	46.2*	12.4
c1ccc(-c2ccc3cnccc3n2)cc1	/	/	51.9*	8.4
SMILES	GAA850 FXN act	MITF act	esBAF inh	Wnt bcat act
CC(C)NC(=O)N(C)C[C@@H]1OCc2ccccc2-c2ccccc2C(=O)N([C@@H](C)CO)C[C@H]1C	/	/	-1.6	/
Cc1ccc(C2C(C(=O)c3cccs3)=C(O)C(=O)N2c2ccc(S(N)(=O)=O)cc2)cc1 (configuration not stated)	0.9	12.3	/	-1.1
Cc1cc2nn(-c3ccc(Cl)cc3)nc2cc1N	5.8	23.0	/	33.2*
COc1ccc(Br)cc1/C=N/Nc1cccc(C(=O)O)c1	5.8	11.8	/	0.3
COc1ccc(S(=O)(=O)N(C)C[C@@H]2Oc3ccc(NS(=O)(=O)c4ccc(C)cc4)cc3CC(=O)N([C@@H](C)CO)C[C@H]2C)cc1	/	/	-1.8	/
CCN(CC)CCCN1CC(O)=C(c2nc3ccccc3s2)C1=N	0.9	-6.3	/	/
Cc1cccc(OCC(=O)O/N=C(\N)c2ccccn2)c1C	4.8	?	71.8*	20.1
C/C=C/c1cnc2c(c1)C(=O)N([C@@H](C)CO)C[C@@H](C)[C@H](CN(C)C(=O)C1CCOCC1)O2	/	/	-3.7	/
CCN(CC(=O)Nc1ccc2c(c1)OCCO2)C(=O)COc1cc(C)ccc1Cl	-0.1	-9.3	2.4	2.8
C[C@@H]1CN([C@@H](C)CO)C(=O)c2cc(NC(=O)c3ccccc3)ccc2O[C@@H](C)CCCCO[C@@H]1CN(C)C(=O)CCC(F)(F)F	/	/	-2.6	/
CS(=O)(=O)N1CCN(c2ccc(NC(=O)c3ccc(Br)o3)cc2)CC1	2.1	?	29.5	56.7*
CSc1ccccc1OCc1cc(C(=O)N(C)Cc2ccc3nsnc3c2)no1	4.6	77.7	28.1	35.0*
COc1ccccc1N1CCN(CC(=O)c2ccc(F)cc2)CC1	1.7	/	41.9*	0.0
O=C(OCc1nc2ccccc2s1)C1CCN(S(=O)(=O)c2cccs2)CC1	1.5	24.3	56.4*	43.9*
Cc1c(C(=O)NCc2cccs2)oc2ccc(Br)cc12	2.9	/	50.9*	/
O=C(Nc1ccccc1)Nc1ccc(F)cc1F	3.3	72.2	/	48.4*
Cc1nn(-c2ccccc2)c(C)c1CN	1.6	-2.5	/	-1.1
CCOP(=O)(OCC)C(NC(=O)/C=C/c1ccc(OC)cc1)c1ccccc1 (configuration not stated)	0.0	9.0	/	33.9*
Cc1ccc(O)c(N=Cc2ccc(C)s2)c1	4.1	0.4	58.6*	/
O=C(OCc1csc(-c2ccccc2)n1)c1ccc(O)cc1	1.2	97.6*	/	0.6
C[C@H]1CN([C@@H](C)CO)S(=O)(=O)c2ccc(-c3cccnc3)cc2O[C@@H]1CN(C)Cc1cccnc1	/	/	3.9	/
CS(=O)(=O)N1CCc2cc(C(=O)Nc3ccc(Br)cc3)ccc21	3.0	18.6	47.6*	-2.3
CCOc1ccc(NC(=O)c2ccccc2SC)cc1	5.5	75.2	45.7*	-0.6
CS(=O)(=O)Nc1ccc2c(c1)[C@@H]1C[C@@H](CC(=O)NCc3ccc(Oc4ccccc4)cc3)O[C@@H](CO)[C@@H]1O2	/	/	-15.3	/
COc1cccc(NC(=O)c2nn(C)cc2Br)c1	1.0	41.0	54.8*	/
SMILES	GAA850 FXN act	MITF act	esBAF inh	Wnt bcat act
O=C(c1ccccc1F)N1CC[C@@H]2[C@H](CO)Nc3ccc(Br)cc3[C@@H]21	/	/	2.7	/
COCc1nc(-c2ccc(-c3ccc(C)cc3)nc2OC)no1	5.4	/	42.7*	38.8*
CCC(=O)Nc1ccc2c(c1)C(=O)N(C)[C@H]1CC[C@@H](CC(=O)NCCN3CCCCC3)O[C@@H]1CO2	/	/	-4.8	/
COc1ccc(C)cc1NC(=O)CCc1c(C)nn(-c2ccc(N3CCCCC3)nn2)c1C	-0.1	37.9	61.2*	10.8
Cc1ccnc(NCc2cc(C)ccc2O)c1	1.3	/	56.5*	-0.6
CCOc1ccccc1-c1nc(-c2ccncc2)no1	0.3	24.6	34.6	/
Cc1cc(NCCCN)nc(-c2ccccc2O)n1	1.3	31.3	44.5*	/
CCn1c(C)cc(C(=O)CSc2nnnn2C2CCCC2)c1C	1.0	105.1*	-11.2	2.7
Cc1cccc(NC(=O)c2cccc([N+](=O)[O-])c2O)c1C	5.3	65.2	/	49.0*
CC(C)CC#Cc1cnc2c(c1)C(=O)N([C@@H](C)CO)C[C@H](C)[C@@H](CN(C)Cc1cncnc1)O2	/	/	-4.3	/
CC1CCCCN1CCCNC(=O)c1ccc2nc(N3CCCCC3)sc2c1 (configuration not stated)	3.3	/	58.5*	11.7

High-throughput results (PubChem BioAssay)
